Source: PubChem
Shown are actives, neighbours in structure and some others; about 3.6% of the full set was active somewhere.
Pf apPOL block = Pf-apPOL DNA polymerase inhibition; Recombinant Pf-apPOL, molecular beacon fluorescence, 1.5 h; inhibition, % at 10 µM; hit rate 0.25% among 210,000; AID 1794808
mHTT CaM bind = inhibitors of human mutant huntingtin-calmodulin interaction; P42858; AlphaScreen His-mHTT/GST-CaM binding, luminescence; inhibition, % at 15 µM; hit rate 3.6% among 190,000;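 note: 0% = both proteins with DMSO and 100% = one protein alone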
Target sequence (P42858 whole entry, looked up, stated change not applied): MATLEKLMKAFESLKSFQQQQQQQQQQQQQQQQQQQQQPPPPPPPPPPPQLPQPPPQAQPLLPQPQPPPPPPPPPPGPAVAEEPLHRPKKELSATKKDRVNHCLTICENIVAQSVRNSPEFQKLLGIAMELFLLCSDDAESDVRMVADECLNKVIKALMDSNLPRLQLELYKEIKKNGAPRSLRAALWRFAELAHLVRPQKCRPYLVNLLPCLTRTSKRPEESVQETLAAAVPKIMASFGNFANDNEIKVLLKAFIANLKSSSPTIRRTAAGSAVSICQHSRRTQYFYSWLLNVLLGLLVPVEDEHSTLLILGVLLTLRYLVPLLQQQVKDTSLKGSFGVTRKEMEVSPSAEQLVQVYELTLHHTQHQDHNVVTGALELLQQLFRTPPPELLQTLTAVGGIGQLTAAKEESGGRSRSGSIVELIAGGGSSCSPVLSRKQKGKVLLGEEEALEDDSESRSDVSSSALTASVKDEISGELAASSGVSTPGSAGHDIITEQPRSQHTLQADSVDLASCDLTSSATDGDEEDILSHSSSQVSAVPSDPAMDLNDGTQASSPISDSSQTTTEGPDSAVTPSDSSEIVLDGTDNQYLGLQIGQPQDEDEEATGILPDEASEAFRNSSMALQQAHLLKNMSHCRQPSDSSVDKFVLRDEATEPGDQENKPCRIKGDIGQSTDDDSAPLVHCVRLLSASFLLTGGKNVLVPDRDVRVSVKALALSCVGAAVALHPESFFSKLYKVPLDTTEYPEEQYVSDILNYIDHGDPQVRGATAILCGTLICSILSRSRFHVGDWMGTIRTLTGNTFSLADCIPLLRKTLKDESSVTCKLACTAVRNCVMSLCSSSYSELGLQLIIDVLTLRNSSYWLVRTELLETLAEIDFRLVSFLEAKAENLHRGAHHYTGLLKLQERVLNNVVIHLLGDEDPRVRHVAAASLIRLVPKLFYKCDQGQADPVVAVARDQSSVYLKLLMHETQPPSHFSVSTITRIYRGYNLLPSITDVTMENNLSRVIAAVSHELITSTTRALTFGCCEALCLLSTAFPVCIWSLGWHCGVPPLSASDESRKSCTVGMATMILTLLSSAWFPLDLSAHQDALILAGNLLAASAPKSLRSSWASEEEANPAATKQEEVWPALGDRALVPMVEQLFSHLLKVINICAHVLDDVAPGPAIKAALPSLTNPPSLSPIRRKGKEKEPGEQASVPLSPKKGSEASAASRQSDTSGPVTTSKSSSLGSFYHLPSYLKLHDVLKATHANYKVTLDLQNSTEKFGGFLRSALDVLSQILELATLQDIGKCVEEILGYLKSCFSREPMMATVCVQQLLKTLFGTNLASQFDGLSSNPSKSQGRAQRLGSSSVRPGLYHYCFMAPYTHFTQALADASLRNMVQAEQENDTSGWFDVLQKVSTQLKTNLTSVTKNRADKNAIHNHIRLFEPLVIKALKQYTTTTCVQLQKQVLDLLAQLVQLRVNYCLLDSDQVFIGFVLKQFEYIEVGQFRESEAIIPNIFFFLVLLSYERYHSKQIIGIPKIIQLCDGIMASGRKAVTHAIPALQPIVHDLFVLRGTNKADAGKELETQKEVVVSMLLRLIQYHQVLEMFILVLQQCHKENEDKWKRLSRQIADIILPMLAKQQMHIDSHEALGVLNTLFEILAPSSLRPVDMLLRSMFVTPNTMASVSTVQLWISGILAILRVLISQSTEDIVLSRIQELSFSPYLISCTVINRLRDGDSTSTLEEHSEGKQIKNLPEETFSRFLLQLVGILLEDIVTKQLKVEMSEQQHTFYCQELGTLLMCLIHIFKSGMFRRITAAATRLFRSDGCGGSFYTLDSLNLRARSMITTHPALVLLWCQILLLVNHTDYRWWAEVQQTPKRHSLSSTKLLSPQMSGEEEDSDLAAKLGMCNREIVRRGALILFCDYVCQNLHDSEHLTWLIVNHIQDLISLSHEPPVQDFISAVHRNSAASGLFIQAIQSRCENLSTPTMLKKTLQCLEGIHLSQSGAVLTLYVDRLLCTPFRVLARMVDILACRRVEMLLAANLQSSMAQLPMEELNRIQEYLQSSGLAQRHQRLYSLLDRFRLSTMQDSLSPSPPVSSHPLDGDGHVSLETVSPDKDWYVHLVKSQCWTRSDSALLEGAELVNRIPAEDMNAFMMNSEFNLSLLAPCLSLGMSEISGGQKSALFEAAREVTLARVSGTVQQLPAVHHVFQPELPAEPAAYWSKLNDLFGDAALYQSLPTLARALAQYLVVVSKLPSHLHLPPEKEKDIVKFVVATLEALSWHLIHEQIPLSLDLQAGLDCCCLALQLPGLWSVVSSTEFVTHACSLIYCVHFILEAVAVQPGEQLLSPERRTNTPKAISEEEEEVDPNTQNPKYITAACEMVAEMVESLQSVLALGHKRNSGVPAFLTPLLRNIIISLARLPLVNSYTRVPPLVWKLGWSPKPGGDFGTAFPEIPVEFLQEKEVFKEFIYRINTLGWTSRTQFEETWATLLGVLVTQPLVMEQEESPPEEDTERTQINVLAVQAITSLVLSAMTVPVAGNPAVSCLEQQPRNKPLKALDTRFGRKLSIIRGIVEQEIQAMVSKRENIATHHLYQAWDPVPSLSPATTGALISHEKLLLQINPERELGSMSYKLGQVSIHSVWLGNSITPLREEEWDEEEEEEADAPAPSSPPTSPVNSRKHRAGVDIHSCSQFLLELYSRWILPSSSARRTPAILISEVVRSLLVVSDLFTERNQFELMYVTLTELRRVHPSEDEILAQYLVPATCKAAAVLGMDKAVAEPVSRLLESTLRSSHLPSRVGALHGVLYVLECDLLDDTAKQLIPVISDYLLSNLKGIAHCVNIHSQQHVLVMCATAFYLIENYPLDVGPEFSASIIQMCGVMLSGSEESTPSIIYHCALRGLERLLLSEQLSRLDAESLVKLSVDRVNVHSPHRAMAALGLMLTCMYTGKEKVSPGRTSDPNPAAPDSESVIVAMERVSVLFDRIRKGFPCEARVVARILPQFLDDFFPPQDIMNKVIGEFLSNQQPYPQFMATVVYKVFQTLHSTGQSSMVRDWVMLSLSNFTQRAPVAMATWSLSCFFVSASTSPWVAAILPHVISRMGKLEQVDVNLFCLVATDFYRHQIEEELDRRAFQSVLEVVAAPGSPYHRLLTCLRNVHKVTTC
Starred values were filed as active, the others as inactive; . = no result shown. Cut-off read from the data, not from the text of the source: active = inhibition above about 50%; inactive = the rest.

SMILES	Pf apPOL block	mHTT CaM bind
COc1ccc2cc(C(=O)Nc3ccc(F)cc3)c(=N)oc2c1	-5.1	-1.0
COc1ccc2c(c1)CC/C(=C\c1ccncc1)C2=O	-0.1	-1.0
COc1ccc(C(F)(F)F)cc1NC(=O)C1CCCN(c2ccc(-c3ccco3)nn2)C1 (configuration not stated)	-4.4	77.0*
CCOc1ccccc1N1CCN(S(=O)(=O)c2cc(C)c(C)cc2C)CC1	-9.9	-10.6
Cc1cc(C)nc(Nc2nc(C(=O)NCCn3nc(-c4ccco4)ccc3=O)cs2)n1	34.9	62.4*
COc1ccc(Oc2c(C)oc3cc(OC(=O)c4ccc5c(c4)OCO5)ccc3c2=O)cc1	6.0	-0.3
CCCCOc1ccc(C(=O)Nc2ccccc2CC)cc1	-2.4	-3.9
COc1cc2c(C(=O)N3CCC(C)CC3)cn(CC(C)C)c(=O)c2cc1OC	-1.5	7.0
Cc1ccc(C)c(N(CC(=O)Nc2ccc(C(N)=O)cc2)S(C)(=O)=O)c1	-16.1	6.8
CCC(=O)N(C)CC(=O)N1N=C(c2cccs2)CC1c1ccc(C)cc1 (configuration not stated)	-2.0	14.2
Cc1cccc(NC(c2cccnc2)c2ccc3ccc(C)nc3c2O)n1 (configuration not stated)	-6.2	90.0*
CN1CCCN(Cc2ccccc2[N+](=O)[O-])CC1	-5.5	-11.1
COc1cccc(C2Oc3c(OC)cccc3C3CC(c4cccs4)=NN32)c1 (configuration not stated)	-16.6	42.0
CCOc1ccc(C(O)=C2C(=O)C(=O)N(c3nnc(C)s3)C2c2ccc([N+](=O)[O-])cc2)cc1 (configuration not stated)	6.8	17.0
O=C(c1ccccc1)N1CCC2(CC1)NC(=O)N(Cc1ccc(F)cc1)C2=O	-3.8	7.6
Cc1ccc(N2C(=O)CSC2c2ccccc2F)cc1Cl (configuration not stated)	-1.3	-26.0
CC(=O)NC(c1ccccc1Cl)c1cc(Cl)c2cccnc2c1O (configuration not stated)	7.7	95.0*
Cc1cccc(-c2noc(-c3c(O)c4ccc(F)cc4[nH]c3=O)n2)c1	-0.1	2.0
Cc1ccc(-n2cc(C(=O)N3CCN(c4ccccc4)CC3)c3ccccc3c2=O)cc1C	-0.8	74.0*
Cn1nc([N+](=O)[O-])nc1Sc1nc2ccccc2n1C	-4.7	-3.0
C=CS(=O)(=O)c1sc(Cl)c(N2CCOCC2)c1[N+](=O)[O-]	-2.7	60.0*
CC(C)c1ccc(CN2CCCN(C)CC2)cc1	-11.0	-2.7
Cc1ccn2cc(C(=O)N3CCN(C4CCCCC4)CC3)nc2c1	-2.5	-6.3
O=C(CCc1nnc(-c2ccccc2)[nH]c1=O)N1CCCCC1	-3.1	-1.4
O=[N+]([O-])c1ccccc1CNc1ccc(F)c(Cl)c1	11.3	46.8
SMILES	Pf apPOL block	mHTT CaM bind
COc1ccc2oc(=O)c(C(=O)Nc3ccc(C)c(Cl)c3)cc2c1	-3.3	4.0
Cc1ccc2ncn(C3CCN(S(=O)(=O)c4ccc(F)cc4F)CC3)c(=O)c2c1	-0.8	-3.2
COC(=O)CC1C(=O)NCCN1C(=O)c1cc2cccc(OC)c2oc1=O (configuration not stated)	-3.6	1.2
O=C(c1ccccc1F)N1CCN(C2CCCCCC2)CC1	-5.5	-0.1
CCOC(=O)c1c(Nc2ccccc2F)sc(C(=O)c2ccc(Cl)cc2)c1N	-1.2	.
N#CC1=C(N)Oc2n[nH]c(C34CC5CC(CC(C5)C3)C4)c2C1c1cccs1 (configuration not stated)	-3.0	55.0*
CCN(CC)c1ccc(/C=C2/N=C(c3ccccc3)NC2=O)cc1	-4.7	88.0*
CC(C)N(C(=O)NC(=O)Nc1ccc(I)cc1)S(C)(=O)=O	0.9	1.0
COc1ccc(OC)c(Nc2ncc3c(n2)CCN(Cc2ccc(OC)cc2OC)C3)c1	-3.0	90.8*
Oc1oc(-c2ccccc2F)nc1C=Nc1cccc(Cl)c1	72.5*	3.0
O=c1oc2c(-c3ccc([N+](=O)[O-])cc3)cc(O)cc2s1	2.2	8.6
Cn1ccc2c(N3CCOCC3)cc3c(c21)C1CCC3C1 (configuration not stated)	1.7	21.6
Cc1nc2c(C(=O)NCCC(C)C)cnn2c(C)c1Cc1ccc(F)cc1Cl	-2.8	-5.0
O=C(Nc1ccc2nc(-c3ccco3)c(-c3ccco3)nc2c1)NC1CC1	-2.1	99.4*
CC(O)c1nc2ccccc2n1Cc1ccccc1 (configuration not stated)	-10.3	6.0
O=C(O)c1ccc2c(c1)C1C=CCC1C(c1ccccc1[N+](=O)[O-])N2 (configuration not stated)	-18.8	53.2*
CNC(=O)c1ccc2c(c1)N(C(=O)c1ccc(OC)cc1)CC2	-0.6	100.0*
O=C(Cn1c(-c2ccccc2F)nc2ccccc2c1=O)Nc1ccc(F)c(Cl)c1	-0.8	91.0*
CCOc1cc(/C=C2/SC(=Nc3ccccc3Cl)NC2=O)ccc1O	-4.9	53.0*
CCSc1ccccc1C(=O)Nc1ccccc1-c1nc2ccccc2[nH]1	-8.7	61.4*
CCN(CC)c1ccc(C=Nc2ccc(C)cc2)cc1	-4.3	-4.0
COc1ccc(C=NS(=O)(=O)c2cccs2)cc1OC	11.1	0.0
COc1ccc(C2CC(c3ccc(Br)cc3)=NN2C(=O)CCN2CCOCC2)cc1 (configuration not stated)	-8.1	66.0*
O=C1CCC(c2ccc(Br)cc2)=NN1	-10.1	-5.6
O=C(Nc1c2c(nn1-c1ccc(Cl)cc1)CS(=O)(=O)C2)c1cccc(Br)c1	-2.5	34.0
Cc1ccc(N=Cc2cc(Br)cc(Cl)c2O)c(N)c1	4.4	61.0*
OC(C#CC1(O)CCCCC1)c1ccco1 (configuration not stated)	.	-2.2
O=C(NCc1ccccc1)c1cc2cn(C3CC3)cc2s1	18.0	42.3
O=C(NCc1cccc(Cl)c1)c1cc2n(n1)CCCN(Cc1ccccc1)C2=O	0.7	-6.7
C[C@@]12CCC=C[C@H]1[C@H](c1cccc(Br)c1)N(Cc1ccccc1)C2=O	0.4	21.3
